Results filed as inconclusive are left out. Where a call stands in place of a potency, no number is given. The source made the active and inactive calls. Calls come from the whole dose curve; as a rule, active = well fitted cell-killing curve with a large enough effect; inconclusive = small, poorly fitted or top-dose-only effect, or effect the other way; inactive = no such curve, though single readings can be large or run the other way.
Potency is the fitted concentration of half-maximal effect.

The assay is described as follows: Quantitative High-Throughput drug screen in 47 multiple myeloma cell lines against the NCATS MIPE library collection: RPMI8226_ATCC cell viability assay (AID 1919871). Note: nearly all actives have a fitted effect of over 30% in size. The conditions noted are these: RPMI8226 myeloma viability, CellTiter-Glo ATP luminescence, 48 h; series mostly up to 45.8 µM. From the text: PI: Beverly A. Mock Ph.D.
Laboratory of Cancer Biology and Genetics,
Center for Cancer Research, National Cancer Institute,
National Institute of Health, Bethesda, Maryland
Drug resistance and disease progression are common in multiple myeloma (MM) patients, underscoring the need for new therapeutic combinations. […] We hypothesized that effective combinations would reduce MYC expression and enhance p16 activity. […] These preclinical data identify potentially useful drug combinations for evaluation in drug-resistant MM and reveal potential mechanisms of combined drug sensitivity.
Described herein is the primary MIPE qHTS used to cherrypick compounds. Validated compounds were then further tested for potential synergistic activiy.
[1] Peat TJ, Gaikwad SM, Dubois W, Gyabaah-Kessie N, Zhang S, Gorjifard S, Phyo Z, Andres M, Hughitt VK, Simpson RM, Miller MA, Girvin AT, Taylor A, Williams D, D'Antonio N, Zhang Y, Rajagopalan A, Flietner E, Wilson K, Zhang X, Shinn P, Klumpp-Thomas C, McKnight C, Itkin Z, Chen L, Kazandijian D, Zhang J, Michalowski AM, Simmons JK, Keats J, Thomas CJ, Mock BA. Drug combinations identified by high-throughput screening promote cell cycle transition and upregulate Smad pathways in myeloma. Cancer Lett. 2023 Aug 1;568:216284. doi: 10.1016/j.canlet.2023.216284. Epub 2023 Jun 24. PMID: 37356470; PMCID: PMC10408729.
SEQUENCE No. (e.g., 1, 2, 3, etc.); […] (e.g., Cells, Incubation, Reagent, etc.); VALUE and DESCRIPTION.
1; Cells; 5 uL; white, solid bottom 1536-well Greiner assay plate.
2; Compounds; 23 nL; Kalypsis pin tool (Wako USA) equipped with a 1536-well pin head to transfer to the assay plates.
3; Incubation; 48 hours; 37C incubation.
4; Reagent;5uL; CellTiter Glo (Promega).
5; Detector; 425V; Luminescence; Viewlux PerkinElmer.
NOTES (numbers refer to Sequence numbers above)
1. The cell-based screening methods employed in this study were like those previously published. Briefly, the corresponding myeloma cell lines were screened in 1,536-well plates with 500 cells, 5-uL per well for inhibition of cell viability (assessed by measuring ATP levels with CellTiterGlo).
2. NCATS MIPE 4.0 library of approved and investigational drugs were added using the Kalypsis pin tool. Wells treated with DMSO only for 100% viability and media only for 0% viability were used as controls.
3. The assay plates were covered and incubated for 48 hours in a 37C, 5% CO2 incubator with controlled humidity.
4. After 48 hours, CellTilter-GloTM luminescent substrate mix (Promega) reagent was added to the assay plate and plates we incubated for 5 min at room temperature.
5. Signal was measured as median relative luminescence units on a ViewLux (PerkinElmer) multiplate reader.
[1] Heske CM, Davis MI, Baumgart JT, Wilson K, Gormally MV, Chen L, Zhang X, Ceribelli M, Duveau DY, Guha R, Ferrer M, Arnaldez FI, Ji J, Tran HL, Zhang Y, Mendoza A, Helman LJ, Thomas CJ. Matrix Screen Identifies Synergistic Combination of PARP Inhibitors and Nicotinamide Phosphoribosyltransferase (NAMPT) Inhibitors in Ewing Sarcoma. Clin Cancer Res. 2017 Dec 1;23(23):7301-7311. doi: 10.1158/1078-0432.CCR-17-1121. Epub 2017 Sep 12. PMID: 28899971; PMCID: PMC6636827.
For orientation: Cellular ATP, detected with luciferase, serves as a proxy for viable cell number.
For the compound `COc1nc(C)cnc1NS(=O)(=O)c1cccnc1-c1ccc(-c2nnco2)cc1`, the Potency result was “inactive”. Consider `O=C1NC(=O)C(c2cnc3ccccn23)=C1c1cn2c3c(cccc13)CN(C(=O)N1CCOCC1)CC2`, for which the Potency is 18.7 µM (active). In the case of `C[C@@H](N)c1ccc(C(=O)Nc2ccnc3[nH]ccc23)cc1`, the Potency entry was “inactive”. In the case of `CCC[C@@H](NC(=O)[C@@H]1[C@H]2CCC[C@@H]2CN1C(=O)[C@@H](NC(=O)[C@@H](NC(=O)c1cnccn1)C1CCCCC1)C(C)(C)C)C(=O)C(=O)NC1CC1`, the Potency is 16.6 µM (active).

Take `CN1C(=O)C(Cc2c[nH]c3ccccc23)NC1=S` (stereo not given): the Potency entry was “inactive”.

For `Nc1nc(Cl)nc2c1ncn2[C@@H]1O[C@H](CO)[C@@H](O)[C@H]1F`, the Potency is 2.35 µM (active). For the compound `CN(C)N=Nc1nc[nH]c1C(N)=O`, the Potency result was “inactive”. In the case of `O=C1C(CCC(O)c2ccc(F)cc2)C(c2ccc(O)cc2)N1c1ccc(F)cc1` (stereo not given), the Potency result was “inactive”. Turning to `CN(C)c1nc(Cc2ccc(NC(=O)c3ccc(C(F)(F)F)cc3)cc2)nc(N(C)C)c1CC(=O)O`, the Potency was 6.62 µM (active). Consider `C[C@@]1(c2cc(-c3cncnc3)c(F)cc2F)CCSC(N)=N1`, for which the Potency entry is “inactive”. `O=C(O)Cc1cccc(OCCCN(Cc2cccc(C(F)(F)F)c2Cl)CC(c2ccccc2)c2ccccc2)c1`: the Potency was 23.5 µM (active). For the compound `O=S(=O)(O)c1ccc2cc(N=Nc3cc(S(=O)(=O)O)c4cccnc4c3O)ccc2c1`, the Potency is 16.6 µM (active).

In the case of `NC1(C(=O)N[C@@H](CCO)c2ccc(Cl)cc2)CCN(c2ncnc3[nH]ccc23)CC1`, the Potency was 6.62 µM (active).

Consider `N[C@@H](CC(=O)N1CCn2c(nnc2C(F)(F)F)C1)Cc1cc(F)c(F)cc1F`, for which the Potency result is “inactive”.

`Fc1ccc(CNc2ncnc3ccc(F)cc23)cc1`: the Potency was 5.26 µM (active). Turning to `CCOC(=O)N1c2ccc(C(F)(F)F)cc2[C@@H](N(Cc2cc(C(F)(F)F)cc(C(F)(F)F)c2)C(=O)OC)C[C@H]1CC`, the Potency was 9.35 µM (active). Next, `CCc1cccc(CC)c1NC(=O)N1Cc2[nH]nc(NC(=O)c3ccc(N4CCN(C)CC4)cc3)c2C1`: 18.7 µM (active); `CS(=O)(=O)c1ccc(C2=C(c3ccccc3)C(=O)OC2)cc1`: “inactive”.

For the compound `CCCCCCOC(=O)N=C(N)c1ccc(NCc2nc3cc(C(=O)N(CCC(=O)OCC)c4ccccn4)ccc3n2C)cc1`, the Potency was 18.7 µM (active). As for `O=C1NC(=O)C(=Cc2ccc(-c3ccc(F)cc3O)o2)S1`, the Potency is 9.35 µM (active).

In the case of `CNC(=O)[C@H](CC1=CN=C2C=CCC=C12)NC(=O)[C@@H](CC(=O)NO)CC(C)C`, the Potency entry was “inactive”.

Take `COc1ccc(C=CC(=O)Nc2ccccc2C(=O)O)cc1OC`: the Potency result was “inactive”. Next, `CN[C@H]1[C@@H](O[C@@H]2[C@H](O[C@@H]3[C@@H](O)[C@@H](O)[C@@H](N=C(N)N)[C@@H](O)[C@@H]3N=C(N)N)O[C@H](C)[C@@]2(O)C=O)O[C@@H](CO)[C@@H](O)[C@H]1O`: “inactive”. In the case of `CC(=O)Nc1cccc(-n2c(=O)n(C3CC3)c(=O)c3c(Nc4ccc(I)cc4F)n(C)c(=O)c(C)c32)c1`, the Potency was 1.66 µM (active). Next, `CC1(C)OC2CC3C4CC(F)C5=CC(=O)C=CC5(C)C4C(O)CC3(C)[C@]2(C(=O)CO)O1` (stereo not given in full): 0.0118 µM (active). Under `CC1(C)[C@H]2CC[C@]3(C)[C@@H](C(=O)C=C4[C@@H]5C[C@@](C)(C(=O)O)CC[C@]5(C)CC[C@]43C)[C@@]2(C)CC[C@@H]1O` stands “inactive”; under `Cc1cnc(CNC(=O)c2c(=O)c3ccc(N4CCCN(C)CC4)nc3n3c2sc2ccccc23)cn1`, 8.12 µM (active); under `CCNC(=O)[C@H]1O[C@@H](n2cnc3c(N)nc(NCCc4ccc(CCC(=O)O)cc4)nc32)[C@H](O)[C@H]1O`, “inactive”.

`NC[C@H]1O[C@H](O[C@@H]2[C@@H](O)[C@@H](O[C@H]3O[C@H](CO)[C@@H](O)[C@H](N)[C@@H]3O)[C@H](N)C[C@@H]2N)[C@H](O)[C@@H](O)[C@H]1O`: the Potency entry was “inactive”. With `O=C(O)C1=CO[C@@H](O[C@@H]2O[C@H](CO)[C@H](O)[C@H](O)[C@H]2O)[C@@H]2C(CO)=CC[C@H]12`, the Potency is 4.18 µM (active).

As to `CN1CCC[C@H]1CCO[C@](C)(c1ccccc1)c1ccc(Cl)cc1`, the Potency entry was “inactive”. For `CN1C(=O)C[C@H](C(=O)N[C@@H](Cc2cnc[nH]2)C(=O)N2CCC[C@@H]2C(N)=O)NC1=O`, the Potency entry was “inactive”. Regarding `CN(C)CCN(Cc1ccc(Cl)cc1)c1ccccn1`, the Potency entry was “inactive”. Consider `NC(N)=Nc1nc(CSCCC(N)=NS(N)(=O)=O)cs1`, for which the Potency result was “inactive”.

In the case of `OC[C@H]1O[C@@H](Oc2ccc(O)cc2)[C@H](O)[C@@H](O)[C@H]1O`, the Potency entry is “inactive”. On to `O=C(O)c1nc(=O)[nH]c(=O)[nH]1`, for which the Potency is 10.2 µM (active). Under `O=C(Nc1ncc(SCCN2CCCC2)s1)[C@]1(c2ccc(S(=O)(=O)C3CC3)cc2)C[C@@H]1C1CCCCC1` stands 23.5 µM (active); under `CN[C@@H]1[C@@H](O)[C@@H](O[C@@H]2[C@@H](O)[C@H](O[C@H]3O[C@H](CN)[C@@H](O)[C@H](O)[C@@H]3O)[C@@H](N)C[C@@H]2NC(=O)[C@@H](O)CN)OC[C@]1(C)O`, “inactive”; under `CC=C1C2C=C(C)CC1(N)c1ccc(=O)[nH]c1C2` (stereo not given), “inactive”.

Take `CC[C@H](C)n1cc(C)c2c(C(=O)NCc3c(C)cc(C)[nH]c3=O)cc(-c3ccc(N4CCNCC4)nc3)cc21`: the Potency was 26.4 µM (active).

For the origin of these results see PubChem BioAssay (NCATS).
